Reference: PubChem BioAssay
The source made the active and inactive calls.

Assays:
[1] = binders of probe aFSTL3 on microarray, primary screen, stem cell growth factor project, biochemical, small-molecule microarray, fluorescence 635/667 (AID 1064); conditions: higher = more signal;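 further: measures binding of the biotinylated anti-FSTL3 antibody to printed compounds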
[2] = binders from COS7 lysate, DM2A8 probe, primary screen, torsin A project, cell lysate, small-molecule microarray, fluorescence 635/667 (AID 1065); conditions: higher = more signal, COS7 lysate expressing mutant human TOR1A
[3] = binders of probe aFGF2 on microarray, primary screen, stem cell growth factor project, biochemical, small-molecule microarray, fluorescence 635/667 (AID 1067); conditions: higher = more signal;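 further: measures binding of biotinylated aFGF2 protein to printed compounds on slides; z-score merges feature fluorescence and signal-to-noise across triplicate slides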
[4] = binders of probe aFGF10 on microarray, primary screen, stem cell growth factor project, biochemical, small-molecule microarray, fluorescence 635/667 (AID 1071); conditions: higher = more signal;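 further: score merges 667 nm spot intensity and signal to noise from triplicate slides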
[5] = molecular target: Neurogenic locus notch homolog protein 2 (Homo sapiens) (UniProt Q04721); assay: Notch2 binders on small-molecule microarrays, primary screen, biochemical, small-molecule microarray, 635 nm fluorescence, stem cell growth factors (AID 1073); conditions: Notch2 binding, higher = more signal
[6] = molecular target: Pro-neuregulin-1, membrane-bound isoform (Homo sapiens) (UniProt Q02297); assay: NRG1 binders on small-molecule microarrays, primary screen, psychiatric disease protein project, biochemical, small-molecule microarray, fluorescence 635/667 (AID 1075); conditions: NRG1 binding, 635 nm fluorescence, higher = more signal;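 further: score combines 667 nm spot fluorescence with signal to noise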
[7] = tested on: Neuregulin-1 EGF-like domain; assay: binders of neuregulin-1 EGF-like domain, primary screen, biochemical, small-molecule microarray, 635 nm fluorescence (AID 1081); conditions: small-molecule microarray binding, higher = more signal;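 further: binding of the protein to compounds printed on small-molecule microarray slides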
[8] = FRG1 promoter luciferase signal modulators, primary screen, FRG1 inhibition for FSHD, cell-based, C2C12 myotubes, firefly/Renilla luciferase, luminescence (AID 1084); conditions: higher = more signal, called active from +8 up or from −8 down
[9] = binders of probe aFST on microarray, primary screen, stem cell growth factor project, biochemical, small-molecule microarray, fluorescence 635/667 (AID 1086); conditions: higher = more signal;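 further: score merges 667 nm fluorescence with signal-to-noise of each printed compound spot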
[10] = binders of probe aHhip on microarray, primary screen, stem cell growth factor project, biochemical, small-molecule microarray, fluorescence 635/667 (AID 1087); conditions: higher = more signal;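 further: score merges spot fluorescence at 667nm with spot signal to noise ratio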
[11] = tested on: PRMT1 (protein arginine N-methyltransferase 1); assay: PRMT1 binders on small-molecule microarrays, primary screen, biochemical, small-molecule microarray, 635 nm fluorescence (AID 1088); conditions: small-molecule microarray binding, higher = more signal;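 further: binding of Prmt1 protein to compounds spotted on small-molecule microarray slides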
[12] = yeast growth modulation, basal conditions, primary screen, YJM789 clinical isolate, OD600, 24 h (AID 1089);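 further: growth of clinical yeast isolate S. cerevisiae YJM 789 seeded 1000 cells per well; test concentration not given here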; conditions: S. cerevisiae YJM789 growth, higher = more signal, called active from +8 up or from −8 down
[13] = fission yeast growth modulation, primary screen, strain 972, OD600, 24 h, no modulator (AID 1090);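 further: basal condition with compound alone and no growth modifier present; test concentration not given here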; conditions: S. pombe 972 growth, higher = more signal, called active from +8 up or from −8 down
[14] = S. cerevisiae growth modulation with rapamycin, primary screen, strain BY4716, OD600, 96 h (AID 1091); conditions: higher = more signal, called active from +8 up or from −8 down; further: test concentration not given here
[15] = molecular target: Torsin-1A-interacting protein 2 (Homo sapiens) (UniProt Q8NFQ8); assay: LULL1 binders on small-molecule microarray, primary screen, cell lysate, human LULL1 lysate, 635/667 nm fluorescence (AID 1092); conditions: hLULL1 lysate binding, 635 nm fluorescence, higher = more signal;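 further: probe is lysate of COS7 cells overexpressing human LULL1; score merges per-feature 667 nm fluorescence with signal-to-noise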
[16] = E. coli growth modulation, two-sided OD650, primary screen, E. coli filamentation project, strain DRC41, 24 h (AID 1093); conditions: OD650, 24 h, higher = more signal, called active from +8 up or from −8 down;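 further: MC1000 strain lacking acrAB efflux and sulA so SOS filamentation is blocked; test concentration not given here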
[17] = small-molecule microarray binders of probe aLefty2, primary screen, biochemical, biotinylated probe, 635/667 nm fluorescence (AID 1094); conditions: higher = more signal;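 further: score merges spot fluorescence near 667 nm with spot signal-to-noise ratio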
[18] = tested on: Noggin (protein binding on small-molecule microarray); assay: Noggin binders on small-molecule microarray, primary screen, biochemical, 635/667 nm fluorescence (AID 1095); conditions: 635 nm fluorescence, higher = more signal;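 further: score merges 667 nm feature fluorescence with signal to noise over triplicate slides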
[19] = molecular target: Neurogenic locus notch homolog protein 3 (Homo sapiens) (UniProt Q9UM47); assay: NOTCH3 binders on small-molecule microarray, primary screen, biochemical, 635/667 nm fluorescence (AID 1096); conditions: NOTCH3 binding, 635 nm fluorescence, higher = more signal
[20] = small-molecule microarray binders of probe aEGFR, primary screen, biochemical, biotinylated probe, 635/667 nm fluorescence (AID 1097); conditions: higher = more signal;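 further: probe is a biotinylated anti-EGFR antibody binding compounds printed on slides; score combines fluorescence near 667 nm and signal to noise of each spot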

Torsin-1A-interacting protein 2 (Homo sapiens), sequence (Q8NFQ8 whole entry, looked up): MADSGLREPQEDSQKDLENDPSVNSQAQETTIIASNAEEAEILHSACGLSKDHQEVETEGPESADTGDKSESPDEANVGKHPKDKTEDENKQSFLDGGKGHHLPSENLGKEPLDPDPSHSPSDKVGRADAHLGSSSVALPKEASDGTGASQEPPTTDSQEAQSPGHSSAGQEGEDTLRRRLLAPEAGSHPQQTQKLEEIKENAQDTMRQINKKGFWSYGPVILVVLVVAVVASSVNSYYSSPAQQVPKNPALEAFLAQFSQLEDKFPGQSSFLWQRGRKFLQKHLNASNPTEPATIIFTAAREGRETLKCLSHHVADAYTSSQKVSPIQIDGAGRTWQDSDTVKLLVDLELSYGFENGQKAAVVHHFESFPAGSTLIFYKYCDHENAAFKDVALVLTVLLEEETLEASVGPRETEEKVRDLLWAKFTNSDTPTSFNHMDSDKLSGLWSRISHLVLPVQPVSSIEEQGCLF
Neurogenic locus notch homolog protein 3 (Homo sapiens), sequence (Q9UM47 whole entry, looked up): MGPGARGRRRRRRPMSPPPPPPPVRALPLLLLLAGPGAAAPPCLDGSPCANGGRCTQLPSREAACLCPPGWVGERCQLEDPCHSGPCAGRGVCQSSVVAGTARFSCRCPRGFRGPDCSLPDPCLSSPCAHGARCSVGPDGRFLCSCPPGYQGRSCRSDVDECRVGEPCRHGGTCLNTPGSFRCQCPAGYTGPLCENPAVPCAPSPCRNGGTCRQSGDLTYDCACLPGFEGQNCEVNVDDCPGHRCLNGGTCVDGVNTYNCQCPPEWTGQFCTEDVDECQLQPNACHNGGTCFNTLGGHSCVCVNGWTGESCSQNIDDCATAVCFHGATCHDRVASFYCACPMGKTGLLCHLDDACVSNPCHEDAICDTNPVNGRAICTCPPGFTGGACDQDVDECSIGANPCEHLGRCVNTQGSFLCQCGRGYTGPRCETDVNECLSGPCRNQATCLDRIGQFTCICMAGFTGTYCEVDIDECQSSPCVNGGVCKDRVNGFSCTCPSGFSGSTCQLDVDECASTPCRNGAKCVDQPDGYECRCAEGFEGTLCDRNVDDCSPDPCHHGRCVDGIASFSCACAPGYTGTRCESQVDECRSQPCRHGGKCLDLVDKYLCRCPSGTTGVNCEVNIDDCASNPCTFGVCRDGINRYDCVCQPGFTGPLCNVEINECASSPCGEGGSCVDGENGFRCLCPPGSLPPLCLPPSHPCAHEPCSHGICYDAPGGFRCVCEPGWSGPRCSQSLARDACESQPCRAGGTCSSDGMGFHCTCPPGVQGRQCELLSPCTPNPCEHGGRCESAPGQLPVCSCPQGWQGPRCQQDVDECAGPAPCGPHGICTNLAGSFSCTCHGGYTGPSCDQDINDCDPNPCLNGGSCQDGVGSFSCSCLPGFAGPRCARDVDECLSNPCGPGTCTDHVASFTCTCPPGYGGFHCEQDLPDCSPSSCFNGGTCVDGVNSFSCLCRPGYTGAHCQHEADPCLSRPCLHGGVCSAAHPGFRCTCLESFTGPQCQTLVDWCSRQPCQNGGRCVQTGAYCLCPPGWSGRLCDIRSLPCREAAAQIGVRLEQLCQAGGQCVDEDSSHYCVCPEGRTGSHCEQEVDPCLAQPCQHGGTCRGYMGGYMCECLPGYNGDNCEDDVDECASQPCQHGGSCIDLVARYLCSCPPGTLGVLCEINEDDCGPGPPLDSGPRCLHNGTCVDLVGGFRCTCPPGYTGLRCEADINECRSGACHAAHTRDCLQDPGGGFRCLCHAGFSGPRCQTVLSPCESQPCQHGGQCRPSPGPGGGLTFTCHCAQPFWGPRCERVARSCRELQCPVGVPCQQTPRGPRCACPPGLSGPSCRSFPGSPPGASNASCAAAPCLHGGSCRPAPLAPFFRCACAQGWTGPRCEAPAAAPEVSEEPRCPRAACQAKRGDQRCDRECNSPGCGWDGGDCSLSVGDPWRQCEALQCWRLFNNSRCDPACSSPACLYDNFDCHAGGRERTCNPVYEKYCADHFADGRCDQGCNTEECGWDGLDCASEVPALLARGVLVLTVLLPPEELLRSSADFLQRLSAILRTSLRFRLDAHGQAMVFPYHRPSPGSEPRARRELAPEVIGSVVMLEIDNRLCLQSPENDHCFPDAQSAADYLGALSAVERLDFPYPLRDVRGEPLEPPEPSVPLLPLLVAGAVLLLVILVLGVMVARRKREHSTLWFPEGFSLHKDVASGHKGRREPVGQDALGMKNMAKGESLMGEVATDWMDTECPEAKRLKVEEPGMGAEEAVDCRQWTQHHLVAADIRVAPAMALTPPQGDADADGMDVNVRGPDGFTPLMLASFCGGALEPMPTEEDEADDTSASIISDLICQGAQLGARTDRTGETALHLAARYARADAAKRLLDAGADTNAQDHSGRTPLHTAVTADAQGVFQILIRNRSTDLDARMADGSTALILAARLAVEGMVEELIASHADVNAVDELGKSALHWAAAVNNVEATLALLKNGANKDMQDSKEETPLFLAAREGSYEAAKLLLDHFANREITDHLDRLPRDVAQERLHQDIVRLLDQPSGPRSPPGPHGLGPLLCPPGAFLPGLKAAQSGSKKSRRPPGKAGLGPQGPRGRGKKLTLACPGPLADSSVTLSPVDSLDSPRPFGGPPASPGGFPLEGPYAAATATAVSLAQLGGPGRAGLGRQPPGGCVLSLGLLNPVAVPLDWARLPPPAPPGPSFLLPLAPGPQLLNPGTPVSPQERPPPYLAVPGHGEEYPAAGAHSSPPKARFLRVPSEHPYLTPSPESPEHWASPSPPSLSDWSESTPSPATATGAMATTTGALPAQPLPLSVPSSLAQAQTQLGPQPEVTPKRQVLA
Pro-neuregulin-1, membrane-bound isoform (Homo sapiens), sequence (Q02297 whole entry, looked up, the tested form may be a part, canonical isoform): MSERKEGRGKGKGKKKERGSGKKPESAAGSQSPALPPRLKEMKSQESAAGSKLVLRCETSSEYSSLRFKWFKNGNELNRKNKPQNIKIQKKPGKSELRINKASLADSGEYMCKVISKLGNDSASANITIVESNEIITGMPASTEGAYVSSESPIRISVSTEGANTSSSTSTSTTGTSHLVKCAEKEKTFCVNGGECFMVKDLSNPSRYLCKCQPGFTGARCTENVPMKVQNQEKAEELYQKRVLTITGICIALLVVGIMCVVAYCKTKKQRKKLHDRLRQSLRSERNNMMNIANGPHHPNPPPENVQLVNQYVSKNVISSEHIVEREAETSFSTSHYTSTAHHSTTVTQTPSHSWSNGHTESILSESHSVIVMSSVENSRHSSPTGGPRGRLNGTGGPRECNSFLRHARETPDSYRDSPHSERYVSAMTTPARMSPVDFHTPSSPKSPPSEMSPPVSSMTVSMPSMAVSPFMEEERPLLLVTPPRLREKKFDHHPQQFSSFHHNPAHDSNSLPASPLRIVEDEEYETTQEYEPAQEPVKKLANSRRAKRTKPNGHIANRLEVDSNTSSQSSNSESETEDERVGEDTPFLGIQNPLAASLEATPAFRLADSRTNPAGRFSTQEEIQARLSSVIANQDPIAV

SMILES	composite z-score [1]	composite z-score [2]	composite z-score [3]	composite z-score [4]	composite z-score [5]	composite z-score [6]	composite z-score [7]	z-score [8]	composite z-score [9]	composite z-score [10]	composite z-score [11]	z-score [12]	z-score [13]	z-score [14]	composite z-score [15]	z-score [16]	composite z-score [17]	composite z-score [18]	composite z-score [19]	composite z-score [20]
Cc1ccc2[nH]c3nc(CCCn4ccnc4-c4ccccc4)nnc3c2c1	-0.172	0.616	-0.119	0.247	1.63	0.742	1.12	0.921 (inactive)	0.26	0.0274	0.842	0.324 (inactive)	0.0855 (inactive)	-0.425 (inactive)	1.38	1.13 (inactive)	0.504	0.385	1.12	-0.009
CCOC(=O)CCN1C(=O)[C@H]2[C@H]3[C@H](O)[C@H](O)CC(=O)[C@@H]3CC[C@H]2C1=O	-0.577	0.125	-0.16	0.832	0.916	0.102	0.482	-0.407 (inactive)	0.658	-0.27	0.58	-0.0366 (inactive)	-0.267 (inactive)	-0.0766 (inactive)	0.846	-0.353 (inactive)	-0.198	0.589	0.738	0.0004
C#CCCCON=C1C[C@@H](O)[C@@H](O)[C@@H]2[C@@H]3C(=O)N(CC)C(=O)[C@@H]3CC[C@H]12	-0.281	0.368	-0.0885	0.236	0.03	1.16	0.528	-0.234 (inactive)	0.0594	-0.128	1.37	-0.276 (inactive)	-0.26 (inactive)	-0.247 (inactive)	2.11	0.216 (inactive)	-0.25	0.726	0.348	-0.174
COc1ccc(COC(=O)NN=C2C[C@@H](O)[C@@H](O)[C@@H]3[C@@H]4C(=O)N(C(C)(C)C)C(=O)[C@@H]4CC[C@@H]23)cc1	-0.31	1.1	-0.0243	0.568	1.14	0.173	0.644	1.24 (inactive)	0.413	-0.204	1.16	-1.26 (inactive)	-0.573 (inactive)	-0.731 (inactive)	0.515	1.09 (inactive)	-0.005	0.0364	1.02	-0.03
COc1cccc([C@H]2Oc3ccc(OC)cc3C(=NOCC[C@@H]3C=C[C@H](OC(C)=O)[C@@H](COC(C)=O)O3)[C@@H]2O)c1	-0.478	0.459	-0.017	0.577	0.895	1.28	0.773	1.52 (inactive)	0.366	-0.21	0.829	0.243 (inactive)	0.594 (inactive)	0.0357 (inactive)	1	0.677 (inactive)	-0.0769	0.475	0.647	0.0281
COc1ccc2c(c1)O[C@@H](c1cccc(C(F)(F)F)c1)[C@H](O)C2=O	-0.609	-0.184	-0.131	0.452	0.242	0.0761	0.4	-0.682 (inactive)	0.0335	-0.236	0.222	-3.42 (inactive)	-6.34 (inactive)	-0.489 (inactive)	1.19	1.2 (inactive)	-0.261	0.614	0.661	0.0251
CC(C)=NOC(C)CN1CCCCc2nc(C)c(C)cc21 (stereo not given)	-0.216	0.927	-0.0858	0.0948	-0.134	0.152	0.093	0.265 (inactive)	0.142	0.0695	0.434	-0.139 (inactive)	-0.104 (inactive)	-0.0334 (inactive)	1.04	0.194 (inactive)	-0.0441	0.634	-0.0247	-0.027
CC(CCN1CCc2nc(-c3ccccc3)c(-c3ccccc3)cc2C1)=NO[C@H](C)c1cn([C@H](CO)Cc2ccccc2)nn1	-0.11	0.575	-0.0569	-0.332	-0.54	0.164	0.299	-0.327 (inactive)	-0.125	-0.13	0.485	-0.0115 (inactive)	-0.989 (inactive)	-4.22 (inactive)	0.381	0.561 (inactive)	0.0272	0.622	-0.0395	-0.122
O=C1[C@H]2[C@H]3[C@H](O)[C@H](O)CC(=NO[C@@H]4O[C@H](CO)[C@@H](O)[C@H](O)[C@H]4O)[C@H]3CC[C@H]2C(=O)N1c1ccc(F)cc1F	0.552	0.75	0.0159	0.265	0.51	-0.557	-0.977	0.404 (inactive)	0.437	-0.0296	1.08	-0.484 (inactive)	-0.352 (inactive)	-1.99 (inactive)	0.0348	0.356 (inactive)	-0.128	0.161	0.365	-0.0084
CCN1C(=O)[C@H]2[C@H]3[C@H](O)[C@H](O)CC(=NOCC=C(C)CCC=C(C)C)[C@@H]3CC[C@H]2C1=O	-0.524	1.36	-0.146	0.483	0.2	-0.0702	0.91	0.256 (inactive)	0.774	-0.0994	1.4	-0.56 (inactive)	-1.86 (inactive)	-1.3 (inactive)	0.915	0.756 (inactive)	-0.0973	0.962	1.08	0.095
COC(=O)[C@H](C)NC(=O)CCC1CC(OC(=O)NCc2cccc3ccccc23)CC2(CCCC(COC(=O)NCc3ccccc3)O2)O1 (stereo not given in full)	-0.425	-0.261	0.026	0.329	1.39	0.853	0.78	2.13 (inactive)	0.2	-0.374	1.29	-0.68 (inactive)	0.507 (inactive)	-0.936 (inactive)	1.97	-0.351 (inactive)	-0.0638	0.478	1.09	0.12
CC(=O)OC[C@H]1O[C@H](C#CCC2CCCCC2)C=C[C@@H]1OC(C)=O	-0.785	0.547	-0.0739	0.494	0.207	0.833	0.828	1.23 (inactive)	-0.0607	-0.0618	1.18	0.877 (inactive)	-15.5 (active)	-0.525 (inactive)	1.17	1.1 (inactive)	-0.194	0.598	0.568	0.0698
CC(C)=NO[C@H](C)c1cn([C@@H]2COC[C@H]2O)nn1	-0.517	-0.276	-0.163	0.517	0.712	0.0493	0.305	-0.807 (inactive)	0.362	-0.0618	0.629	-0.173 (inactive)	-1.02 (inactive)	0.127 (inactive)	0.242	0.132 (inactive)	-0.0936	0.683	0.562	0.0102
COc1ccc(OC[C@@H](CO)OC)cc1	-0.306	0.415	-0.0512	0.3	0.0354	-0.156	-0.0824	0.759 (inactive)	0.0746	-0.0994	-0.601	-0.368 (inactive)	-0.199 (inactive)	-0.302 (inactive)	-0.0777	0.418 (inactive)	-0.185	0.802	-0.176	-0.0381
O=C(NN=C1C[C@@H](O)[C@@H](O)[C@@H]2[C@@H]3C(=O)N(Cc4ccccc4)C(=O)[C@@H]3CC[C@H]12)OCc1ccccc1	-0.286	0.897	-0.0996	0.378	0.226	-0.153	-0.15	0.157 (inactive)	0.122	0.0373	-0.38	-0.79 (inactive)	-0.815 (inactive)	-1.27 (inactive)	-0.845	0.399 (inactive)	-0.269	0.382	0.577	-0.0796
COC(=O)[C@H](C)NC(=O)CCC1CC(OC(=O)NCc2cccc3ccccc23)CC2(CCCC(COC(=O)NCCCN3CCCC3=O)O2)O1 (stereo not given in full)	-0.669	-0.158	-0.141	0.119	1.43	0.567	0.925	-3.13 (inactive)	1.01	0.208	1.58	0.691 (inactive)	1.05 (inactive)	0.187 (inactive)	1.89	-1.25 (inactive)	0.0598	0.79	1.14	0.074
COc1cccc([C@H](O)Cn2cc(-c3ccc(CON=C(C)C)cc3)nn2)c1	-0.131	0.173	-0.0138	0.0967	-0.193	-0.486	0.0451	-0.291 (inactive)	0.0775	-0.185	0.0112	-0.733 (inactive)	0.16 (inactive)	-0.625 (inactive)	-0.441	1.2 (inactive)	-0.0561	-0.197	-1.27	0.0709
CC(C)=CCCC(C)=CCON=C1C[C@@H](O)[C@@H](O)[C@@H]2[C@@H]3C(=O)N([C@@H](C)c4ccccc4)C(=O)[C@@H]3CC[C@@H]12	-0.465	-0.0543	-0.0493	0.374	0.449	0.137	0.661	-0.366 (inactive)	0.11	-0.249	-0.744	-0.208 (inactive)	0.301 (inactive)	-0.362 (inactive)	0.676	0.215 (inactive)	-0.166	0.331	0.508	-0.111
CON=C(C)CCN1CCc2nc(-c3ccccc3)c(-c3ccccc3)cc2C1	-0.262	-0.052	-0.128	-0.149	0.195	0.387	-0.961	0.953 (inactive)	0.0046	-0.201	0.0214	-1.08 (inactive)	-17.2 (active)	-3.67 (inactive)	-0.919	1.69 (inactive)	-0.0699	0.107	0.556	-0.158
